Test results as given in ChEMBL document CHEMBL3988442, “University of Dundee, Small-Polar-MMV Screening Library” (2021).
For some assays here: Results with a measured potency or affinity are listed apart.

What was measured:
Set-up in all cases: scale not given: direction of the effect not stated beside the values
[1] = biological target: Protein translocase subunit SecA (Escherichia coli (strain K12)) (UniProt P10408); test: Assay to Identify E. coli SecA ATPase Inhibitors; format: functional; conditions: 30 µM
[2] = biological target: T1, Ubiquitin-activating enzyme e1, putative (Leishmania donovani (strain BPK282A1)) (UniProt E9BSI1); test: Leishmania donovani Ubiquitin Activating Enzyme (LdE1); format: functional; conditions: 30 µM
T1 sequence (whole entry): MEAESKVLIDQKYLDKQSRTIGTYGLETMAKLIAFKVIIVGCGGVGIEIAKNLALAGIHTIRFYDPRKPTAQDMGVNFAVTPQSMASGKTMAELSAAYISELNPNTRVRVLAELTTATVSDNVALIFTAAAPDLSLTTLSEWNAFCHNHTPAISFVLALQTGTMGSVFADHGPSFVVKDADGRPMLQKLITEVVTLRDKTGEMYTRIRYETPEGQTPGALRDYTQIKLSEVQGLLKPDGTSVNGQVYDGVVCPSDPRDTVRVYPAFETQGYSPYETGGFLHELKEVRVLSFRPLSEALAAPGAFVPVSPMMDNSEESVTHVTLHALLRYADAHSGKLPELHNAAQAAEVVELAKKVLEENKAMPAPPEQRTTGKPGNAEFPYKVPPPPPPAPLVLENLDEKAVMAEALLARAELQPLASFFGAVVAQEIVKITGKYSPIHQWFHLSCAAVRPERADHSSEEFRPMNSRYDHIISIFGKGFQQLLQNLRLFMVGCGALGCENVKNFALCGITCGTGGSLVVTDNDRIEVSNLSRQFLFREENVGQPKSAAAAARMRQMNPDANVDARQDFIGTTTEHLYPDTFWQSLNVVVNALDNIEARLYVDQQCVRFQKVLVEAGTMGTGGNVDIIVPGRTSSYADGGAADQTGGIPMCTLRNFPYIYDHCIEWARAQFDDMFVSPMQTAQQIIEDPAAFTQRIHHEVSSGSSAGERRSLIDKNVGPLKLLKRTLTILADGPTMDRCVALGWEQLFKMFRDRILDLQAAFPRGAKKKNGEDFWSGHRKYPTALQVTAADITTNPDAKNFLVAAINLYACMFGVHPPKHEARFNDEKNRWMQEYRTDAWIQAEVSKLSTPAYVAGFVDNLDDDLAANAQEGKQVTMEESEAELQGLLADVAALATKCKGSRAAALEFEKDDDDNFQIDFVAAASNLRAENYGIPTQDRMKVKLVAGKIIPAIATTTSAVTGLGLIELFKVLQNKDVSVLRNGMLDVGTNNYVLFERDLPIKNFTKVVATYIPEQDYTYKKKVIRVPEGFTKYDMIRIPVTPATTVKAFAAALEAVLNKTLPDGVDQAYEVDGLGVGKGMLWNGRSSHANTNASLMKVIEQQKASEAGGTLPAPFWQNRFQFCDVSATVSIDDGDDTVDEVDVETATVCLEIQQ

[3] = biological target: AMP-activated protein kinase, AMPK (Homo sapiens) (UniProt P54646+O43741+P54619+Q9UGJ0+Q9Y478+Q13131+Q9UGI9); test: AMP-dependent Kinase enzyme assay. An in vitro enzyme assay that detects ADP turnover that is directly proportional to AMPK activity. This uses naive AMPK that is activated during the assay with MK-8722; format: functional; conditions: 30 µM
[4] = biological target: Sialic acid-binding Ig-like lectin 9 (Homo sapiens) (UniProt Q9Y336); test: Hs-Siglec9 ALPHAscreen SOP 20170721; conditions: 10 µM
Trypanosoma cruzi = test: Trypanosoma cruzi phosphomannomutase and mannose-1-phosphate guanylyltransferase assay; format: functional; conditions: 10 µM
[5] = biological target: T2, Arginase-2, mitochondrial (Homo sapiens) (UniProt P78540); test: in vitro enzyme assay to detect the production of urea directly proportional to the activity of Arginase II; format: functional; conditions: 33.3 µM; further: in the data most compounds retested in dose-response had high values
T2 sequence (whole entry): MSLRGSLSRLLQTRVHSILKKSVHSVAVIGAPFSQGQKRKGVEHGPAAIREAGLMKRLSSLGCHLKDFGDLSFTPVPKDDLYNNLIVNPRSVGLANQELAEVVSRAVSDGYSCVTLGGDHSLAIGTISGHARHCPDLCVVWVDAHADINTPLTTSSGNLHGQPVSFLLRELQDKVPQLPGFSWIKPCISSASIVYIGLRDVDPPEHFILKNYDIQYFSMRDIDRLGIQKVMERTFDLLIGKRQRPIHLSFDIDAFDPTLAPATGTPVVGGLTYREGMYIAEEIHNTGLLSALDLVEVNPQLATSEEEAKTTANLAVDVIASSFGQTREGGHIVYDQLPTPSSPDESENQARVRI

[6] = biological target: T3, Proteasome subunit beta (Trypanosoma cruzi) (UniProt O96673); test: Trypanosoma cruzi proteasome chymotrypsin-like activity (TcProtChymo) assay.; further: in the data most compounds retested in dose-response had high values; format: functional; conditions: 9.37 µM
T3 sequence (whole entry): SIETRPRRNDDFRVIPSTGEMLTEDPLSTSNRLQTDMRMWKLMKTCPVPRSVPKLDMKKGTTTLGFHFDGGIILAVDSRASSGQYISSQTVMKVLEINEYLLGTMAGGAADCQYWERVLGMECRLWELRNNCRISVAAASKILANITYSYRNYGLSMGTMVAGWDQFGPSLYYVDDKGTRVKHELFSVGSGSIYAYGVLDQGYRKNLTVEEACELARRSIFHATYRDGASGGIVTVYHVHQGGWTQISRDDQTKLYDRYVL

Homo sapiens = organism: Homo sapiens; test: To identify inhibition of the IFN signalling (Jak-Stat) pathway via expression of an eGFP reporter gene under the control of an IFN-stimulated response element (ISRE) containing MxA promoter.; format: functional; conditions: 30 µM
[7] = biological target: T4, Tyrosyl-tRNA synthetase, putative (Trypanosoma cruzi (strain CL Brener)) (UniProt Q4DSP6); test: Trypanosoma cruzi tyrosyl tRNA synthetase (TcYRS) _High Tyrosine SOP; format: functional; conditions: 30 µM; further: in the data most compounds retested in dose-response had high values
T4 sequence (whole entry): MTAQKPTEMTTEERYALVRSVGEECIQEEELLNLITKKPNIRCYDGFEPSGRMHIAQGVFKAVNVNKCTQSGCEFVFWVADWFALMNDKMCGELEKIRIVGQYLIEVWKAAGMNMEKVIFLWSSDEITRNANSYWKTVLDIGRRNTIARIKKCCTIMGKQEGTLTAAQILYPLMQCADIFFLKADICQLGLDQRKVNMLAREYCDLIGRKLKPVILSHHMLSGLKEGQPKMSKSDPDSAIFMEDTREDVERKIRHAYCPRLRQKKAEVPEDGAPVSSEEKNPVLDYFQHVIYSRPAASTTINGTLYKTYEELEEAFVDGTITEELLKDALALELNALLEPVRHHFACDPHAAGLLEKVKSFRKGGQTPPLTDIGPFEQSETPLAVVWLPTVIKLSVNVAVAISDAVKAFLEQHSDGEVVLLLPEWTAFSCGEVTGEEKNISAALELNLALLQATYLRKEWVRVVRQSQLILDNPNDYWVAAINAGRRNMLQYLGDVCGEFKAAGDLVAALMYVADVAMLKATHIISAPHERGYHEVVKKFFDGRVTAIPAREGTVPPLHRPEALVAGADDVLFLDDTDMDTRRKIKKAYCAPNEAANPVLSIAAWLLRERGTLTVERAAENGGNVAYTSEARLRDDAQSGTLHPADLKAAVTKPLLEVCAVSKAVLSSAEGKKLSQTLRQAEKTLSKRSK

[8] = biological target: T4, Tyrosyl-tRNA synthetase, putative (Trypanosoma cruzi (strain CL Brener)); test: Trypanosoma cruzi tyrosyl tRNA synthetase (TcYRS) SOP; format: functional; conditions: 30 µM
[9] = biological target: Chromo domain-containing protein 1 (Saccharomyces cerevisiae (strain ATCC 204508 / S288c) (Baker's yeast)) (UniProt P32657); test: ScCHD-1 Enzyme Inhibition Assay; format: functional; conditions: 30 µM; further: in the data most compounds retested in dose-response had high values
Sequence of Chromo domain-containing protein 1 (Saccharomyces cerevisiae (strain ATCC 204508 / S288c) (Baker's yeast)) (P32657 whole entry, the tested form may be a part): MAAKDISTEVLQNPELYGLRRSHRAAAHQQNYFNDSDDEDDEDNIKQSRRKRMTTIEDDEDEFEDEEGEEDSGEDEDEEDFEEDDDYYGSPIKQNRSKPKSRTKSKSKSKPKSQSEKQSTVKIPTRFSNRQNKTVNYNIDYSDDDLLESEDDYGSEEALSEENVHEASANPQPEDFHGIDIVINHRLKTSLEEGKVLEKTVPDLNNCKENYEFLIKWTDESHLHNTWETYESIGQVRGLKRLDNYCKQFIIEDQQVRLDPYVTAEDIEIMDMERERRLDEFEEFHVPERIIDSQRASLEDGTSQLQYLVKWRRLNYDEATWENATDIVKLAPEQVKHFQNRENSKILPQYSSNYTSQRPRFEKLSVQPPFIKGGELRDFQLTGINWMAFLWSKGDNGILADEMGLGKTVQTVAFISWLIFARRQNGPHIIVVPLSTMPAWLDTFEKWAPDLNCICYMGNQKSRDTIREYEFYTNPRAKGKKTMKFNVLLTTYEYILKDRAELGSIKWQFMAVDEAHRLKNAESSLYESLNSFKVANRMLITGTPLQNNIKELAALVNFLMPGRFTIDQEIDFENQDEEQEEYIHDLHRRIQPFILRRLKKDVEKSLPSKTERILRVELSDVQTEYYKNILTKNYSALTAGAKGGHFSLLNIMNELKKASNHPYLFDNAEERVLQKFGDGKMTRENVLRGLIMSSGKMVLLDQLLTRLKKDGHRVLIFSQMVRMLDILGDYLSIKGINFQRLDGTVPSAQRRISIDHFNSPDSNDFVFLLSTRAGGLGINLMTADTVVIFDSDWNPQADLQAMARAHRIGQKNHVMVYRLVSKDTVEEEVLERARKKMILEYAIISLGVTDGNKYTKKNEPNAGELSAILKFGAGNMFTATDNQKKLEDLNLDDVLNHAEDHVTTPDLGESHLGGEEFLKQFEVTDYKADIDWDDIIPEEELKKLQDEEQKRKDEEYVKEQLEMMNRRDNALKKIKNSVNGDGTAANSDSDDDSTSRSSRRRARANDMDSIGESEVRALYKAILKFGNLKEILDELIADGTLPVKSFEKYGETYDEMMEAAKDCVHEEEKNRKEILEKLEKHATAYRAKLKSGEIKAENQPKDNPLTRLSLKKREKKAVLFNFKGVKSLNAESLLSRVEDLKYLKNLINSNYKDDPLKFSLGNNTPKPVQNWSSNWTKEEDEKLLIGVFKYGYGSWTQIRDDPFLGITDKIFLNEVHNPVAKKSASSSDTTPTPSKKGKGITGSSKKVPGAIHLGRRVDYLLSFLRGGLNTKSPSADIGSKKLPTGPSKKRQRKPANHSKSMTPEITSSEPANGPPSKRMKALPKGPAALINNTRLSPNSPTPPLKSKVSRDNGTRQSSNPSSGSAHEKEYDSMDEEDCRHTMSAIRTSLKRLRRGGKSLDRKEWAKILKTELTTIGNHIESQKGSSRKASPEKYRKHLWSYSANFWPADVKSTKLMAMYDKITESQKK

Sequence of Sialic acid-binding Ig-like lectin 9 (Homo sapiens) (Q9Y336 whole entry): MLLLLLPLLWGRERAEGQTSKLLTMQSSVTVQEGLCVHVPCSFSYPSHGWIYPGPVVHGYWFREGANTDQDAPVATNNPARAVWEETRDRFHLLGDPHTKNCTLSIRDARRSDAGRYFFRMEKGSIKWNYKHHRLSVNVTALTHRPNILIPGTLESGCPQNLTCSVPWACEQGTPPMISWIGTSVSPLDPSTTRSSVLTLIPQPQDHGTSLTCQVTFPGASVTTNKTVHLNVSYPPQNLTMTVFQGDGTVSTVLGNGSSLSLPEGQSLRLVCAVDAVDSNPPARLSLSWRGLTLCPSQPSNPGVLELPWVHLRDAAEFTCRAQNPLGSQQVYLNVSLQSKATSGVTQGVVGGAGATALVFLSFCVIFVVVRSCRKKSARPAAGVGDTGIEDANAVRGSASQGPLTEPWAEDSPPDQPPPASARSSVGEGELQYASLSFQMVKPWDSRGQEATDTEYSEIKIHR
Sequence of Protein translocase subunit SecA (Escherichia coli (strain K12)) (P10408 whole entry): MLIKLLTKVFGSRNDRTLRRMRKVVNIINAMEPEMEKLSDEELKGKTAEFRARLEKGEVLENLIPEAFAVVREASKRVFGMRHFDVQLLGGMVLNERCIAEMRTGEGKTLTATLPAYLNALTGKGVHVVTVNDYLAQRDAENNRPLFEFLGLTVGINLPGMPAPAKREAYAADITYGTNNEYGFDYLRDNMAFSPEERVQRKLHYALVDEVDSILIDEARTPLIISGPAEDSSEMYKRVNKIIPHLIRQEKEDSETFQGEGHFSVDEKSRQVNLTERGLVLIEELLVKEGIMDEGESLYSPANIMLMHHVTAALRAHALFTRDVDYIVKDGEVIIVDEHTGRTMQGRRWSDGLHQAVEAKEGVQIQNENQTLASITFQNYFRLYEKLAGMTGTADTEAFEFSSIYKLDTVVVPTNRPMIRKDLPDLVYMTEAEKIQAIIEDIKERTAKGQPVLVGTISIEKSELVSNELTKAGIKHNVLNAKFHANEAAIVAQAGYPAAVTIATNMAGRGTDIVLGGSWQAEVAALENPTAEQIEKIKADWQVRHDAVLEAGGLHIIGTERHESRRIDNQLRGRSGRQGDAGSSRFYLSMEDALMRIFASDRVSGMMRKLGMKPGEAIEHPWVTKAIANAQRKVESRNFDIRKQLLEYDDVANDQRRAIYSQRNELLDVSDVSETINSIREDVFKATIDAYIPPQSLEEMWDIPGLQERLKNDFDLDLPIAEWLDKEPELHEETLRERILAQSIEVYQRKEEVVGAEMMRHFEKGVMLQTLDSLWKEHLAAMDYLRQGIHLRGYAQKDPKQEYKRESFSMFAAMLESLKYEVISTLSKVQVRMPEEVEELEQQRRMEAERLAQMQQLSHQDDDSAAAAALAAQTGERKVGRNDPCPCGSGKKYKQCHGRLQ

| SMILES | Percent Effect [1] [%] | Percent Effect [2] [%] | Percent Effect [3] [%] | Percent Effect [4] [%] | Percent Effect (Trypanosoma cruzi) [%] | Percent Effect [5] [%] | Percent Effect [6] [%] | Percent Effect (Homo sapiens) [%] | Percent Effect [7] [%] | Percent Effect [8] [%] | Percent Effect [9] [%] |
| --- | --- | --- | --- | --- | --- | --- | --- | --- | --- | --- | --- |
| CCCC1CCCN(Cc2csc(-c3cnn(C)c3)n2)CC1 (configuration not stated) | -2.48 | -5.26 | -0.945 | -3.96 | -0.376 | -5.75 | 20.4 | 20.6 | 8.33 | 19.5 | -4.84 |
| CC(=O)N1CCCC(c2ccc(Nc3nc(C)cc(C)n3)cn2)C1 (configuration not stated) | -3.24 | 5.33 | 9.18 | 0.842 | -1.18 | 3.5 | -2.2 | 4.23 | 3.19 | 14.1 | -7.25 |
| CN(C)C(=O)CNC(=O)Nc1cccc(Cl)c1SC(F)F | -3.28 | 1.39 | 2.42 | 11.5 | -7.09 | 1.77 | 1.05 | -0.391 | 1.05 | -2.56 | 0.00979 |
| Cc1cc(CN(C)Cc2cc3c(cc2OC(F)F)OCO3)on1 | -6.72 | 2.7 | 1.74 | -1.22 | -0.684 | 3.23 | 5.24 | -2.07 | 0 | 1.24 | -2.37 |
| CC(O)CN1CCN(C(=O)c2ccc(Cn3cccc3)cc2)CC1 (configuration not stated) | -2.39 | 13.5 | -8.63 | -2.4 | -3.49 | -6.81 | 17.8 | 6.79 | 10.3 | 25.9 | -2.47 |
| Cc1ccc(CC(=O)N2CSCC2C(=O)N(C)Cc2ccco2)o1 (configuration not stated) | -2.18 | 2.63 | 17.7 | -8.06 | -2.89 | 3.24 | 7.02 | -5.97 | 3.45 | 1.24 | -0.996 |
| CC(C(=O)N1CCCN(Cc2ccc(C#N)cc2)CC1)n1ccnc1 (configuration not stated) | -3.9 | 15.8 | -24.4 | -5.95 | -6.01 | 1.15 | 17.2 | 29.1 | 4.41 | 12.2 | -7.57 |
| Cc1nc(CN(C)C2CCN(Cc3ccno3)C2)no1 (configuration not stated) | -3.58 | 18.2 | -53.5 | -23.7 | 5.19 | -7.79 | 29.4 | 4.64 | 3.81 | 18.8 | 3.1 |
| CCN(c1ccc(C(=O)NCCCN2CCOCC2)cc1)S(=O)(=O)CC | -3.73 | 10.5 | -2.83 | -8.52 | -6.33 | 2.37 | 15.8 | -2.55 | -1.06 | -2.6 | -5.76 |
| COCc1cccc(NC(C)C(=O)N(C)Cc2ccccc2)c1 (configuration not stated) | -8.46 | 10.8 | -16.3 | 48 | 7.92 | 33.5 | -1.46 | -2.64 | 6.45 | 13.6 | -14.3 |
| CCc1noc(CN2CCCC2c2noc(C3CC3)n2)n1 (configuration not stated) | 0.214 | 21.6 | -11.2 | -6.88 | 3.68 | -10 | 12.8 | 19.7 | 9.36 | 18.5 | -9.57 |
| CC(C)c1nccn1CCCNC(=O)c1ccc(-c2cncnc2)nc1 | -0.347 | 8 | -10.9 | 8.21 | 3.21 | 7.29 | 16.2 | 17.9 | 4.92 | 13.6 | -5.5 |
| Cc1ccc(NC(=O)NC(C)c2nc[nH]n2)s1 (configuration not stated) | -7.16 | 5.41 | 1.69 | 19.6 | -0.293 | 2.23 | 9.7 | -8.4 | 6.45 | 13.6 | -2.14 |
| CCc1ccc(NC(=O)c2cnc(N3CCN(C)CC3)nc2C)cc1 | -3.08 | 20.8 | -8.09 | -20.9 | 4.63 | -0.645 | 8.01 | 15.9 | 2.12 | 11.5 | -10.8 |
| CCn1cc(N2Cc3nc(N4CCN(C)CC4)ncc3C2=O)cn1 | -4.57 | 4 | 4.85 | 8.98 | -1.97 | -13.2 | 15.2 | -0.771 | 6.35 | 12.8 | -11.9 |
| CCC(=O)NCc1cc(Br)ccc1OC(F)F | -4.17 | 8 | -2.35 | 7.52 | 3.41 | 1.04 | 13.6 | -8.01 | 9.29 | 18.5 | -6.17 |
| CCC(=O)Nc1nnc(CCCOc2ccccc2)s1 | -6.68 | -1.33 | 6.74 | 2.25 | 1.77 | -9.68 | 10.3 | -7.47 | 7.41 | 5.13 | -0.786 |
| Cc1ccc(CNC2CCCc3c2cnn3C)s1 (configuration not stated) | -5.39 | 13 | 5.11 | 1.58 | 6.95 | 0.21 | 17.1 | 9 | 9.52 | 21.2 | -7.9 |
| Cc1cnn(CC2CCCN2Cc2nc3ccccc3n2C)c1 (configuration not stated) | -1.76 | -10.1 | -1.75 | 3.88 | 8.4 | 1.9 | -1.23 | -22.9 | 9.36 | 13.9 | -3.16 |
| COc1ccc(C(=O)NS(=O)(=O)c2ccc(C#N)cc2C(F)(F)F)cc1 | -1.41 | -10.8 | 20.6 | 0.998 | 0.472 | 6.41 | -3.06 | 11.2 | -2.46 | -1.24 | -2.1 |
| O=C(c1ccc(F)c(F)c1)N1CCCC1CN1CCCC1 (configuration not stated) | -1.25 | 7.89 | -2.36 | -14.5 | -3.02 | -3.55 | 15.2 | -11.1 | 7.45 | 18.2 | -8.37 |
| N#Cc1ccnc(N2CCC(c3nccn3Cc3cscn3)CC2)c1 | -1.75 | 13.3 | 2.35 | 5.36 | 3.8 | 0 | 15.5 | 21.8 | 4.92 | 13.6 | -7.45 |
